Avidin bead fluor – compound fluoresces at 488/530 nm on avidin beads. 220,000 compounds, 0.38% hits. compound fluorescence 488/530 nm, flow cytometry; hits give high values. fluorescence (KMESF) at 10 µM. AID 1775; in the data active means fluorescence above about 47
RGS16-Gao HTS – modulates binding between human RGS16 and Galphao | binding response (% of control), % at 10 µM | bead-based flow cytometry RGS16-Galphao binding, fluorescence; actives lie on both sides | AID 1441 | 220,000 compounds, 0.38% hits;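 further: Galphao activated by GDP with aluminum fluoride before binding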
RGS4-Gao reg – modulates binding of RGS4 to human Galphao. Multiplexed bead flow cytometry; actives lie on both sides. binding response (% of control), % at 10 µM. 220,000 compounds, 0.33% hits; in the data active means binding response below about 49% or above about 150%; inactive means in between;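 further: fluorescent Galphao activated with aluminum fluoride binding bead-coupled RGS4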
Target sequence (P09471 whole entry, looked up): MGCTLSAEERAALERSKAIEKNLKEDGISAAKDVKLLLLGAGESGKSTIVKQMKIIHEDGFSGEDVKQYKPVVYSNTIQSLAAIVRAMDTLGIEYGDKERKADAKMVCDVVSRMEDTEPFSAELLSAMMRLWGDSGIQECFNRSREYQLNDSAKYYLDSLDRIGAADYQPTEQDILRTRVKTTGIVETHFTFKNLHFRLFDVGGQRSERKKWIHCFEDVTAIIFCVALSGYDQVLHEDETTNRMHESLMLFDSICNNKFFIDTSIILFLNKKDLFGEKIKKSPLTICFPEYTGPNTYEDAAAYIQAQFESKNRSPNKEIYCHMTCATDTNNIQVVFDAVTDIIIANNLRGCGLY
RGS7-Gao reg – regulators of human RGS7-Galphao interaction. 220,000 compounds, 0.35% hits. binding response (% of control), % at 10 µM. Multiplexed bead flow cytometry, RGS7-Galphao binding; actives lie on both sides. AID 1439. P09471; in the data active means binding response below about 49% or above about 150%; inconclusive means no clear call, values can overlap the other calls; inactive means in between;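 further: fluorescent Galphao held in activated GDP-AlF4 state binding bead-coupled RGS7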
RGS8-Gao reg – human RGS8-Galphao interaction regulation; response (percent of control binding), % at 10 µM; P09471; AID 1423; multiplexed bead flow cytometry, RGS8-Galphao binding; actives lie on both sides; 220,000 compounds, 0.34% hits; in the data active means response below about 60% or above about 140%; inactive means in between;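 further: Galphao activated as the GDP aluminium fluoride complex binding bead-coupled RGS8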
GSH bead fluor – compound fluoresces at 488/530 nm on GSH beads. GSH beads flow cytometry, compound fluorescence 488/530 nm; hits give high values. AID 1776. fluorescence (KMESF) at 10 µM. 190,000 compounds, 0.25% hits; in the data active means fluorescence above about 89;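 further: glutathione beads carrying GST-tagged Bcl family fusion proteins plus one bare bead set; values are compound well signal with DMSO vehicle wells as background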
RGS4-Gao HTS – RGS4-Galphao interaction regulator (human) | shares compounds with RGS16-Gao HTS | multiplexed bead flow cytometry, RGS–Galpha-o binding | RGS4–Galpha-o binding response, % at 10 µM | 1,600 compounds, 99% hits | AID 1504;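 further: fluorescently labeled Galpha-o bound to GDP with aluminium fluoride binding biotinylated RGS beads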
Target sequence (P09471 whole entry, looked up): as above
Target sequence (P49798 whole entry, looked up): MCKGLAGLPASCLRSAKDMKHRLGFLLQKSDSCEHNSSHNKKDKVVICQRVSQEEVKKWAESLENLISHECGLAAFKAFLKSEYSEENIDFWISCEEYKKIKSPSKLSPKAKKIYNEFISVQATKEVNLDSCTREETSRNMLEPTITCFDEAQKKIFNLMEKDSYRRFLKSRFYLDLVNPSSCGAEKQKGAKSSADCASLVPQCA
Avidin counter – counter-screen: compounds disrupting biotin binding to avidin beads; inhibition, % at 10 µM; AID 1783; streptavidin beads, fluorescein-biotin binding, flow cytometry; shares compounds with RGS16-Gao HTS; 1,700 tested, under 10 active;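 active means inhibition above 50%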;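 further: median green fluorescence of gated singlet beads compared with DMSO control wells; 0% = DMSO wells and 100% = complete loss of bead fluorescence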
RGS8-Gao single – RGS8-Galphao interaction regulation, single point confirmation | shares compounds with RGS16-Gao HTS | 1,700 compounds, 3% hits | binding response (% of control), % at 10 µM | bead-based flow cytometry RGS8-Galphao binding, fluorescence; actives lie on both sides; in the data active means binding response below about 72% or above about 130%; inactive means in between;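 further: Galphao activated as GDP AlF4 complex before binding bead RGS8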
RGS7-Gao confirm – RGS7-Galphao interaction regulation, single point confirmation; response (percent of control binding), % at 10 µM; bead-based flow cytometry RGS7-Galphao binding; actives lie on both sides; 1,700 compounds, 7.8% hits; shares compounds with RGS16-Gao HTS; AID 1837; in the data active means response below about 75% or above about 130%; inactive means in between;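 further: fluorescent Galphao activated with GDP and aluminum fluoride binding bead-coupled RGS7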
RGS16-Gao single – RGS16-Galphao interaction regulation, single point confirmation; shares compounds with RGS16-Gao HTS; 1,700 compounds, 4% hits; bead-based flow cytometry, RGS16-Galphao binding; actives lie on both sides; AID 1838; response (% of control binding), % at 10 µM; in the data active means response below about 74% or above about 130%; inactive means in between;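 further: Galphao activated as the GDP aluminium fluoride complex binding bead-coupled RGS16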
RGS4-Gao confirm – RGS4-Galphao interaction regulation, single point confirmation; shares compounds with RGS16-Gao HTS; RGS4-Galphao binding, multiplexed bead flow cytometry; actives lie on both sides; binding response (% of control), % at 10 µM; 1,700 compounds, 4% hits; AID 1840; in the data active means binding response below about 74% or above about 130%; inactive means in between
RGS19-Gao single – RGS19-Galphao interaction regulation, single point confirmation; bead-based flow cytometry RGS19-Galphao binding; actives lie on both sides; response (percent of control binding), % at 10 µM; 1,700 compounds, 5% hits; shares compounds with RGS16-Gao HTS; in the data active means response below about 50% or above about 160%; inactive means in between;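 further: 100% = no compound control and 0% = blank background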
Active calls of the source: *; [ ] = another dose, or the depositor's remark. The list is not random: actives were taken first. Their share in the collection is about 1.2%. Unless noted, how the calls were made is not given here.

For CCn1c(C)nc2cc(C(=O)N3N=C(CCOC)CC3(O)C(F)(F)F)ccc21 (stereo not given) the results were Avidin bead fluor 8, RGS16-Gao HTS 95, RGS4-Gao reg 98, RGS7-Gao reg inconclusive and RGS8-Gao reg 99.
`O=c1c2ccccc2sn1-c1cc(S(=O)(=O)N2CCOCC2)ccc1N1CCCC1` gave Avidin bead fluor -1, RGS16-Gao HTS -21*, RGS4-Gao reg 86, RGS7-Gao reg 100, RGS8-Gao reg 41*, GSH bead fluor 24, RGS4-Gao HTS 86*, Avidin counter -1, RGS8-Gao single 38*, RGS7-Gao confirm 90, RGS16-Gao single 10*, RGS4-Gao confirm 78 and RGS19-Gao single 4.4*.
Screening NC(=O)c1cccc(C(N)=O)n1 returned Avidin bead fluor 13, RGS16-Gao HTS 98, RGS4-Gao reg 98, RGS7-Gao reg inconclusive, RGS8-Gao reg 100 and GSH bead fluor 13.
COc1ccccc1/C=N/NC(=O)c1ccc(-c2ccccc2)cc1 was read as Avidin bead fluor 17, RGS16-Gao HTS 191*[activator], RGS4-Gao reg 117, RGS7-Gao reg 114, RGS8-Gao reg 123, GSH bead fluor 13, RGS4-Gao HTS 117*, Avidin counter 2, RGS8-Gao single 95, RGS7-Gao confirm 61*, RGS16-Gao single 77, RGS4-Gao confirm 76 and RGS19-Gao single 61.
Cc1ccc(-n2nnc(-c3ccnc4ccccc34)n2)cc1 was read as Avidin bead fluor 4, RGS16-Gao HTS 130, RGS4-Gao reg 126, RGS7-Gao reg 130, RGS8-Gao reg 120 and GSH bead fluor 21.
Screening CCn1c(C)cc(/C=C2\SC(=O)N(CC(=O)Nc3ccc(C)c(C)c3)C2=O)c1C returned Avidin bead fluor -2, RGS16-Gao HTS -95*, RGS4-Gao reg -95*, RGS7-Gao reg -28*, RGS8-Gao reg 6.0*, GSH bead fluor 14, Avidin counter -1, RGS8-Gao single 100, RGS7-Gao confirm 92, RGS16-Gao single 97, RGS4-Gao confirm 98 and RGS19-Gao single 96.
Screening Cc1ccc(S(=O)(=O)/N=C(/Nc2ccc3[nH]c(=O)[nH]c3c2)c2ccc(F)cc2)cc1 returned Avidin bead fluor 37, RGS16-Gao HTS 100, RGS4-Gao reg 104, RGS7-Gao reg 152*[activator], RGS8-Gao reg 99, GSH bead fluor 14, RGS4-Gao HTS 104*, Avidin counter -1, RGS8-Gao single 107, RGS7-Gao confirm 102, RGS16-Gao single 117, RGS4-Gao confirm 105 and RGS19-Gao single 116.
Cc1ccc2cc3cc(C(=O)N4CCN(Cc5ccccc5)CC4)sc3nc2c1 was read as Avidin bead fluor 69*, RGS16-Gao HTS 193*[activator], RGS4-Gao reg 172*[activator], RGS7-Gao reg 162*[activator], RGS8-Gao reg 124, GSH bead fluor 231*, Avidin counter 0, RGS8-Gao single 99, RGS7-Gao confirm 94, RGS16-Gao single 97, RGS4-Gao confirm 95 and RGS19-Gao single 90.
For O=C(O)c1cn(Cc2ccccc2)nc1-c1cccnc1 the results were Avidin bead fluor 11, RGS16-Gao HTS 104, RGS4-Gao reg 102, RGS7-Gao reg 102, RGS8-Gao reg 102 and GSH bead fluor 11.
CC(C)(C)NC(=O)NC(=O)CN1CCN(c2ncc(C(F)(F)F)cc2Cl)CC1 was read as GSH bead fluor 41, Avidin counter 0, RGS8-Gao single 98, RGS7-Gao confirm 89, RGS16-Gao single 92, RGS4-Gao confirm 94 and RGS19-Gao single 94.
CCOC(=O)C(NC(C)=O)(Nc1cccc(F)c1)C(F)(F)F (stereo not given) was read as Avidin bead fluor 10, RGS16-Gao HTS 103, RGS4-Gao reg 104, RGS7-Gao reg 103, RGS8-Gao reg 106 and GSH bead fluor 38.
`COc1ccc(NC(=O)c2ccc(COCC(F)(F)C(F)F)cc2)cc1` gave Avidin bead fluor 2, RGS16-Gao HTS 25*, RGS4-Gao reg 78, RGS7-Gao reg 93, RGS8-Gao reg 68, GSH bead fluor 13, RGS4-Gao HTS 78*, Avidin counter 0, RGS8-Gao single 104, RGS7-Gao confirm 103, RGS16-Gao single 104, RGS4-Gao confirm 102 and RGS19-Gao single 118.
Screening CCn1c(=O)c(C(=O)NCc2cccnc2)c(O)c2ccccc21 returned RGS4-Gao reg 122, GSH bead fluor 40, Avidin counter 0, RGS8-Gao single 101, RGS7-Gao confirm 97, RGS16-Gao single 101, RGS4-Gao confirm 96 and RGS19-Gao single 100.
For O=C1NC(c2ccccc2)=C(c2ccccc2)C1=O the results were Avidin bead fluor 7, RGS16-Gao HTS 252, RGS4-Gao reg 116, RGS7-Gao reg 109, RGS8-Gao reg 140*[activator], GSH bead fluor 9, RGS4-Gao HTS 116*, Avidin counter 2, RGS8-Gao single 105, RGS7-Gao confirm 111, RGS16-Gao single 110, RGS4-Gao confirm 110 and RGS19-Gao single 96.
CCOc1ccc2nc3c(cc2c1)CN(CCCO)C(=NCCOC)S3 was read as Avidin bead fluor -3, RGS16-Gao HTS -10*, RGS4-Gao reg -8.3*, RGS7-Gao reg -5.5*, RGS8-Gao reg 7.0*, GSH bead fluor 18, Avidin counter inactive, RGS8-Gao single 97, RGS7-Gao confirm 93, RGS16-Gao single 99, RGS4-Gao confirm 97 and RGS19-Gao single 92.
`CCOC(=O)Nc1ccc(NC(=O)c2ccccc2F)cc1` gave Avidin bead fluor 10, RGS16-Gao HTS 106, RGS4-Gao reg 98, RGS7-Gao reg inconclusive, RGS8-Gao reg 100 and GSH bead fluor 19.

High-throughput results: PubChem BioAssay, NMMLSC
